# VACV Venus inh – inhibitors of vaccinia virus (Venus reporter); Vaccinia virus Venus reporter expression, fluorescence; Potency, µM (highest dose often 36.5 µM), for the others: at the top dose activity change, negative = inhibition, usual class: inhibitors; 330,000 tested, 0.46% active; calls by dose curve; tested in A549 cells; further: on the % scale 0 is the no-effect control and ±100 the full control effect; nearly all actives have a fitted effect of over 30% in size
# Pf growth 96h – P. falciparum growth inhibition at 96 hours. P. falciparum luciferase reporter growth, 96 h. Potency, µM (series often up to 28.7 µM), for inactives: at the top dose activity change, negative = inhibition, actives largely listed as inhibitors. 320,000 tested, 6.9% active; further: on the % scale 0 is the no-effect control and ±100 the full control effect
#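 Compounds incubated with erythrocytes infected by luciferase-expressing P. falciparum (2% hematocrit, 0.05% parasitemia final) for 96 hours, 37 C in 5% CO2. Growth inhibition scored as decreased luciferase luminescence.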
# Vaccinia mCherry – inhibitors of vaccinia virus infection (mCherry reporter signal) | AID 720579 | Vaccinia virus mCherry reporter infection, fluorescence | 310,000 tested, 0.63% active | Potency, µM (titrated, usually from 36.5 µM), inactives show top-dose activity change, negative = inhibition, hits mostly inhibitors; calls by dose curve; tested in A549 cells; further: on the % scale 0 is the no-effect control and ±100 the full control effect; nearly all actives have a fitted effect of over 35% in size
# NS1 function inh – inhibitors of influenza NS1 protein function; Potency, µM (highest dose often 46.1 µM), without a hit: at the top dose activity, positive = more growth; 270,000 tested, 0.4% active; AID 2326; calls by dose curve; further: actives are rising curves; nearly all actives have a fitted effect of over 50% in size
#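 OD600 was taken as the measure of yeast growth restored by compound in an NS1-expressing S. cerevisiae strain. Cells had been washed out of glucose medium and diluted 1:100 into galactose -URA medium, pH 6.0.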
# Pf growth 48h – P. falciparum growth inhibition at 48 hours (one generation) | Potency, µM (doses to about 28.7 µM), for the others: at the top dose activity change, negative = inhibition, actives largely listed as inhibitors | 310,000 tested, 5.9% active | P. falciparum luciferase growth in erythrocytes, 48 h | AID 504832; further: on the % scale 0 is the no-effect control and ±100 the full control effect
#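 First compound was added to culture medium, then infected red cells at 0.1% parasitemia and 2% hematocrit (final). After incubation at 37 C under 5% CO2, luciferase detection reagent was dispensed and light output recorded.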
# HCV inh – inhibitors of hepatitis C virus infection; Huh7.5.1 HCVcc-Cre infection, luciferase reporter, 44 h; Potency, µM (doses to about 41.8 µM), for inactives: at the highest dose activity change, negative = inhibition, usual class: inhibitors; 340,000 tested, 3.4% active; further: on the % scale 0 is the no-effect control and ±100 the full control effect
#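 Infectious HCV cell culture screen: compound-treated cells (1,000/well, pre-plated 4 h) are infected with HCVcc-Cre at roughly 0.5 moi and grown 44 h. Infection is quantified by luciferase signal after 15 min substrate incubation at room temperature.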
# Numbers without * were called inactive; i = inactive; ? = inconclusive; . = not tested or not shown; [ ] = dose if it differs, or a comment. Hits are enriched below; roughly 11% of the tested compounds scored in any of these assays. Unless noted, the call rests on the fitted dose curve; in most records, active means well fitted inhibition curve with a large enough effect; inconclusive means small, poorly fitted or top-dose-only effect, or another doubt; inactive means no such curve, though single readings can be large or run the other way. Potency means the concentration at half of the fitted maximal effect.
SMILES,VACV Venus inh,Pf growth 96h,Vaccinia mCherry,NS1 function inh,Pf growth 48h,HCV inh
CCCCCCSc1cc(-c2nc3cnccn3c2NCc2ccccc2)ccc1OC,-22%,5.9µM*,?,.,7.4µM*,17%
O=C(NCCN1CCCCC1)/C(=C/c1ccco1)NC(=O)c1ccccc1,-4%,6.6µM*,-15%,5%,2%,-8%
COc1ccc(C(CNC(=O)c2cccn2C)N2CCOCC2)cc1 (stereo not drawn),.,33%,.,.,31%,?
Cc1nnc(SCC(=O)Nc2cc(S(=O)(=O)N3CCOCC3)ccc2N2CCCC2)s1,.,.,.,.,.,12%
CCNc1ccc(C(=O)OCC)cc1NC(=O)c1cccc(S(=O)(=O)N(C)c2ccccc2)c1,-28%,2.3µM*,-13%,?,?,8.9µM*
COc1ccc(CNS(=O)(=O)c2ccc(S(=O)(=O)NC3CC3)cc2)cc1,?,-12%,-27%,4%,7%,4%
CC(=O)c1ccc(S(=O)(=O)N2CCN(C(C)=O)CC2)cc1,-9%,25%,i,-1%,0%,2%
Nc1ccn(C2OC(COP(=O)(O)O)C(O)C2O)c(=O)n1 (stereo not drawn),?,.,32µM*,.,.,?
OCCN=C1CCCc2c1[nH]c1ccc(Br)cc21,-21%,23%,-17%[1.46 µM],-30%,64%,5.6µM*
O=c1n(Cc2ccccc2Cl)c2sc3c(c2c2ncnn12)CCCC3,-17%,94%,.,-2%,?,1%
O=NCc1ccc([N+](=O)[O-])o1,.,13µM*,.,.,?,.
COc1ccc2sc(N(CCCN(C)C)C(=O)c3ccc(S(=O)(=O)N4CCCc5ccccc54)cc3)nc2c1,?,8.3µM*,-25%,.,7.4µM*,?
CC(=O)NC(c1ccc(C(C)C)cc1)c1ccc2cccnc2c1O (stereo not drawn),?,228%,?,-122%,7.4µM*,8.9µM*
O=c1[nH]c(O)c(N=Nc2ccc3c(c2)OCCO3)c(=O)[nH]1,3%,i,-9%,.,493%,-14%
O=C(CSc1ncc(-c2ccc(F)cc2)n1Cc1ccco1)Nc1ccc2c(c1)OCO2,?,.,-19%,-53%,?,?
CCOC(CNC(=O)c1ccc(N2CCc3ccccc32)c([N+](=O)[O-])c1)OCC,-14%,?,-28%,-21%,-26%,?
O=C(CN1CCN(Cc2ccccc2F)C1=O)NCc1ccco1,.,13µM*,.,4%,.,11%
O=C(N/N=C/c1[nH]c2ccccc2c1Cl)c1cccc(Br)c1,0%,12µM*,-10%,5%,?,7.1µM*
COc1cc(/C=N/NC(=O)c2cc(-c3ccccc3)sc2N)cc(OC)c1OC,-28%,?,-28%,5%,?,?
NC(=S)n1[nH]c(-c2ccc([N+](=O)[O-])cc2)c(N=Nc2cccc([N+](=O)[O-])c2)c1=O,-8%,4%,-23%,?,?,10µM*
CCCc1cc(=O)n2[nH]c(C)c(-c3ccccc3)c2n1,?,0%,.,0%,-2%,-4%
CC1CCC(N2CCNCC2)CC1 (stereo not drawn),.,15µM*,.,-2%,11%,23%
CCOc1ccc(NC(=O)c2ccc3c(c2)OCCO3)cc1S(=O)(=O)N(CC)CC,.,13µM*,.,.,13µM*,2.8µM*
CCOC(=O)C1CCCN(S(=O)(=O)c2ccc(S(N)(=O)=O)cc2)C1 (stereo not drawn),-15%,-24%,i,.,?,?
CCCCC(=O)Nc1nc2c(OC)ccc(OC)c2s1,-15%,?,i,2%,.,?
SMILES,VACV Venus inh,Pf growth 96h,Vaccinia mCherry,NS1 function inh,Pf growth 48h,HCV inh
CCOC(=O)c1ccc2c(c1)nc(SCC(=O)N1CCCCC1)n2CC,-14%,12µM*,.,-10%,0%,2%
CCN(C(=O)Cn1c(SCC(=O)NCc2ccccc2)nc2ccccc21)c1cccc(C)c1,-11%,.,i,.,.,.
COc1ccc(/C(C)=N/OC/C(O)=C(\C#N)c2nc3ccccc3[nH]2)c(OC)c1,.,?,.,3%,18%,12%
CCOC(=O)C(CCCCCCC(NC(C)=O)(C(=O)OCC)C(=O)OCC)(NC(C)=O)C(=O)OCC,0%,-25%,-7%,-1%,2%,10%
CCOCCOc1cccc(C(=O)NC(C)c2ccc3ccccc3c2)c1 (stereo not drawn),.,?,.,6%,-12%,-12%
Cc1ccc(-n2ncc3c(=O)n(CC(=O)N(C(C)C)C(C)C)cnc32)cc1,.,13µM*,.,1%,1%,-3%
c1ccc(-c2nc(NCC3CCCO3)c3oc4ccccc4c3n2)cc1 (stereo not drawn),.,15µM*,.,-54%,.,?
C/C=C(\C)C(=O)NCCN1C2=NC[C@H](C(C)C)N2C[C@H]1Cc1ccc(O)cc1,-10%,3.3µM*,-4%,1%,5%,14%
CCOc1ccc(Nc2nc(N)c3ccccc3n2)cc1,?,?,?,-12%,?,2%
CCOc1ccccc1-n1c(SCC(=O)N2CCOCC2)nnc1-c1ccccn1,-21%,109%,i,-9%,6%,17%
Cc1ccn2c(NC3CCCCC3)c(-c3cccc(-c4cccc(Cl)c4)c3)nc2c1,-24%,10µM*,-45%,.,8.3µM*,?
CN1CCOC(c2ccccc2)c2ccccc2C1 (stereo not drawn),-14%,10µM*,-8%,-2%,29%,-18%
Cc1ccc2cc3c(NC(=O)c4ccco4)nn(C)c3nc2c1,-23%,8.3µM*,-11%,-61%,?,?
COc1cc2[nH]c(=S)nc(NCc3ccc(C)cc3)c2cc1OC,.,13µM*,.,-1%,?,-11%
Cc1ccc(CNc2nc(-c3cccnc3)nc3ccccc23)cc1,-22%,?,?,-88%,6.6µM*,?
CCOc1ccc(N(CC(=O)N2CCc3ccccc32)S(=O)(=O)c2c(C)noc2C)cc1,-20%,5%,-11%,-18%,.,7%
Cc1cccc(-c2ocnc2C(=O)Nc2ccccc2NC(=O)c2ccccn2)c1,-4%,?,-28%,6%,?,?
CCN(CC)S(=O)(=O)c1ccc(-c2nnc(SCC(=O)Nc3cc(OC)cc(OC)c3)o2)cc1,.,.,.,7%,13µM*,-9%
COc1ccccc1NC(=O)c1ccc(-n2ccnc2)c([N+](=O)[O-])c1,-2%,?,-11%,9%,?,-28%
COC(=O)C[C@H]1c2cc(F)ccc2S(=O)(=O)N1C(C)C,-8%,.,i,.,.,12%
CC(C)NCC(=O)Nc1c2c(nc3ccccc13)CCC2,-3%,-6%,-1%,0%,-12%,-4%
Cc1cc(C(=O)Nc2cccc(-c3ccc(N4CCOCC4)nn3)c2)ccc1[N+](=O)[O-],-5%,10µM*,?,.,?,10µM*
CN1CCN(S(=O)(=O)c2ccc(N(C)CC(=O)Nc3ccc(F)cc3)nc2)CC1,.,?,.,-7%,5%,.
O=C(CN(Cc1ccco1)Cc1cccs1)N1CCN(S(=O)(=O)c2cccc(F)c2)CC1,.,?,.,.,13µM*,?
CC(C)(C)NC(=O)C1c2ccccc2OCC(=O)N1Cc1cccnc1 (stereo not drawn),3%,.,7%,.,.,.
CC(Oc1ccc2c(-c3ccccc3)cc(=O)oc2c1)C(=O)NCCCN1CCOCC1 (stereo not drawn),-13%,?,-15%,-6%,6%,4%
